Measured values from PubChem BioAssay AID651702 (NMMLSC, 2012).
Screen size: about 360,000 compounds; about 2,400 (0.67%) were called active.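 The calls were made as follows: active = inhibition above about 55% (limit read from the data); inconclusive = no clear call, values can overlap the other calls; inactive = the rest.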 The sample as a whole holds a higher share of actives than the screen did.

Assay: LAMP-1 surface exposure blockers, TALL-104 cells – cell-based, flow cytometry, MLPCN library, primary screen (AID 651702)
Details: TALL-104 LAMP-1 surface exposure, at 10 µM, stronger effect = higher value, cells stimulated with thapsigargin and PMA

SMILES | inhibition
COc1ccccc1NS(=O)(=O)c1ccc(C)c(C(=O)NCC(c2ccco2)N(C)C)c1 (configuration not stated) | 3.6% (inactive)
CCc1ccc(NC(=O)CS(=O)CC(=O)NCCCc2ccccc2)cc1 (configuration not stated) | -1.4% (inactive)
COc1ccc(-c2cc(=O)oc3cc(OC(C)C(=O)NCC4CCC(C(=O)O)CC4)ccc23)cc1 (configuration not stated) | 19.5% (inactive)
CC(=O)Nc1ccc(NC(=O)CSc2nnnn2C2CCCCC2)cc1 | -2.8% (inactive)
CCN1CCN(CCNC(=O)c2ccc3c(c2)NC(=O)/C(=C\c2cccc(Cl)c2)S3)CC1 | 10.1% (inactive)
COc1ccccc1NC(=O)C(C)OC(=O)c1ccc(-n2cnnn2)cc1 (configuration not stated) | 2.1% (inactive)
CC(=O)NCC(=O)N(Cc1ccco1)C1(C(=O)NC2CCCC2)CCCCC1 | 4.1% (inactive)
COc1ccc(CC(N)c2csc(NC(=O)NC(c3ccccc3)c3ccccc3)n2)cc1 (configuration not stated) | 11.2% (inactive)
CCOC(=O)N1CCC(Nc2c(NCCN3CCN(c4cccc(Cl)c4)CC3)c(=O)c2=O)CC1 | 1.5% (inactive)
COc1ccc(C2(c3ccc(OC)cc3)NC(=O)N(CC(=O)Nc3cc(C)on3)C2=O)cc1 | 5.1% (inactive)
CCOC(=O)C1=C(CN2CCc3ccccc32)NC(=O)NC1c1ccc(Cl)cc1 (configuration not stated) | -0.5% (inactive)
CCCC(C(=O)n1nc(C)cc1C)C(NS(=O)(=O)c1ccc(C)cc1)c1ccccc1 (configuration not stated) | 66% (active)
Cc1ccc([N+](=O)[O-])c(OCCCNCC(C)O)c1 (configuration not stated) | 0% (inactive)
Cc1cccc(OCC(O)Cn2c(=N)n(CCN3CCOCC3)c3ccccc32)c1 (configuration not stated) | 1.7% (inactive)
CCCC(=O)NC(=S)Nc1ccc(CN2CCOCC2)cc1 | -6.2% (inactive)
CC(CCc1ccccc1)NC(=O)COC(=O)c1ccc(F)cc1 (configuration not stated) | 6% (inactive)
Cc1c(CN2CCC(CO)(CCOc3ccccc3)CC2)[nH]c2ccc(Cl)cc12 | 64.1% (active)
COc1cccc(CNc2nc(C(F)(F)F)nc3ccccc23)c1 | 65.7% (active)
CCOC(=O)[C@H]1[C@H]2COc3cc(OC)ccc3[C@@H]2N2C(=O)N(c3ccc(Br)cc3)C(=O)[C@@]12C | -15.5% (inactive)

SMILES | inhibition
COc1cccc(NC(=O)C2CCCN2C(=O)OCc2ccccc2)c1 (configuration not stated) | -0.8% (inactive)
CC1CCCN(S(=O)(=O)c2ccc(N(C(=O)c3cnccn3)C(C(=O)NC3CCCCC3)c3cccs3)cc2)C1 (configuration not stated) | 0.9% (inactive)
COc1ccccc1CN1CCN(C(c2ccccc2)c2ccccc2)CC1 | 69.5% (active)
CCc1ccccc1N(CC(=O)NCCSCc1ccco1)S(C)(=O)=O | -0.4% (inactive)
CCOC(=O)C1CCN(Cc2c(C(=O)N3CCOCC3)nc3c(C)cccn23)CC1 | -2.4% (inactive)
CC(Nc1nc(C(F)(F)F)nc2ccccc12)c1cccs1 (configuration not stated) | -9.6% (inactive)
Cc1oc(-c2cccc(Cl)c2)[n+]([O-])c1C | 8% (inactive)
COc1ccc(CCNC(=O)COC(=O)c2cc(=O)c3ccccc3o2)cc1 | -2.7% (inactive)
CCCCNC(=O)C(C)N(CCN(C)C)C(=O)CCCN1C(=O)NC(c2ccc(Cl)cc2)C(C(=O)OCc2ccccc2)=C1C (configuration not stated) | 65.1% (active)
Cc1ccc(S(=O)(=O)NC(C(=O)N2CCOCCOCCOCCOCC2)c2ccccc2)cc1 (configuration not stated) | -7% (inactive)
N#Cc1ccc(C(C(=O)NCc2ccccc2)n2c(=O)c(-c3ccco3)nc3ccccc32)cc1 (configuration not stated) | 1.3% (inactive)
CC(C)Cc1nnc(NC(=O)CN2C(=O)NC3(CCCCC3)C2=O)s1 | -0.9% (inactive)
Cc1ccc(-n2nc(N)c3c(=O)oc(N(C)C)nc32)cc1 | -0.9% (inactive)
COC(=O)[C@H](C)[C@H]1C[C@]1(C)[C@H](NC(=O)OCc1ccccc1)c1ccccc1 | 5.6% (inactive)
CCOc1ccc(/C=C/C(=O)OCC(=O)c2ccccc2OC)cc1OC | -4.4% (inactive)
O=C(NC1=CC(=O)c2ccccc2C1=O)c1ccccc1 | 108% (active)
COc1ccc(NC(=O)Cn2ncn3c(cc4ccccc43)c2=O)c(OC)c1OC | -1.7% (inactive)
COc1ccc(S(=O)(=O)N2CCN(CC(=O)N3CCNC3=O)CC2)cc1OC | -0.1% (inactive)
O=C(CC(n1cncn1)C(Cl)(Cl)Cl)c1ccc([N+](=O)[O-])cc1 (configuration not stated) | 67.9% (active)

SMILES | inhibition
O=C(NCc1ccccc1)C(c1ccccc1)N(C(=O)c1csnn1)c1ccc(F)cc1 (configuration not stated) | 56.4% (active)
COc1ccc(OC)c(NC(=O)CN(Cc2ccc(Cl)cc2)S(C)(=O)=O)c1 | 6.3% (inactive)
CC1CCc2c(nc3ncnn3c2Nc2ccc(OC(F)(F)F)cc2)C1 (configuration not stated) | -1.5% (inactive)
COc1ccc([C@H]2CC(=O)C=C(c3ccc(OC(F)(F)F)cc3)C2)cc1OC | -1.8% (inactive)
Cc1noc(C)c1COC(=O)Cn1c(C)nc2ccccc21 | -0.2% (inactive)
CC[C@@H]1CCCCc2ccccc2[C@@H](C(=O)C[C@H](O)CC(C)=O)OC1=O | -4.4% (inactive)
O=C(Cn1nnc(-c2ccc(CN3CCOCC3)cc2)n1)NC1CCCCC1 | -4.2% (inactive)
O=C(CSc1ccccc1)Nc1nnc(/C=C/c2ccccc2)s1 | -0.2% (inactive)
CC(NC(=O)CN(C)S(=O)(=O)c1ccc(F)cc1)C1CC2CCC1C2 (configuration not stated) | 0.1% (inactive)
Cc1ccc(N(CC(=O)Nc2cc(C)cc(C)c2)S(=O)(=O)c2cccc3nonc23)cc1 | 2.1% (inactive)
O=C(CSc1nnc(-c2ccoc2)o1)N1CCOCC1 | -6.6% (inactive)
O=C(Nc1ccc(C(=O)O)cc1)/C(=C\c1ccccc1)NC(=O)c1ccc(Br)cc1 | 9.3% (inactive)
CS(=O)(=O)N(Cc1ccc(Cl)cc1)c1ccc(C(=O)NCCSCc2ccco2)cc1 | 95.2% (active)
CCCCn1nnnc1C1(C)CCC(=O)N1Cc1ccc(OC)c(OC)c1 (configuration not stated) | -1.7% (inactive)
Cn1c(=O)c2c(n(Cc3ccccc3)c1=O)NC(=O)C2CC(=O)N1CCc2ccccc2C1 (configuration not stated) | 5.7% (inactive)
CCC(=O)Nc1c(C)n[nH]c1C | -0.1% (inactive)
CCN1CCN(CCNC(=O)c2ccc(/C=C3/Sc4ccccc4N(Cc4cccc(C)c4)C3=O)cc2)CC1 | 86.2% (active)
O=C(COc1ccc(Cl)cc1)N1CCN(c2cccc(C(F)(F)F)c2)CC1 | 58.7% (active)
CCOc1ccc(N2C(=O)/C(=C/c3ccc(C)o3)N(C)C2=S)cc1 | 76.4% (active)
